Bioassay records deposited in PubChem by National Center for Advancing Translational Sciences (NCATS).
G9a block = G9a (human) methyltransferase inhibition | G9a H3K9 monomethylation, AlphaScreen, 2 h | Q96KQ7 | AID 504332 | Potency, µM (series often up to 102 µM), for inactives: top-dose activity, negative = inhibition, actives largely listed as inhibitors | 350,000 compounds, 8.8% hits; note: % is set by controls: 0 for no effect and ±100 for the full control effect; nearly all actives have a fitted effect of over 75% in size
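AlphaScreen read-out: biotin-H3K9 peptide (500 nM) methylation by 20 nM enzyme with 20 uM SAM, 2 h at room temperature after 15 min compound preincubation; anti-monomethyl H3K9 antibody plus donor/acceptor beads, 10 min dark.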
Sfp PPTase inh = blocks B. subtilis Sfp PPTase activity. Q9F4F7. Potency, µM, without a hit: largest response in the series, negative = inhibition, actives largely listed as inhibitors. 310,000 compounds, 3.5% hits. Biochemical Sfp PPTase activity, qHTS;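 note: the enzyme is Sfp with the accession as filed and its product quenches rhodamine fluorescence; 0% = enzyme reaction without inhibitor and -100% = no enzyme wells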
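After 15 min at room temperature with compound, 15 nM Sfp received 5 uM rhodamine-CoA plus 12.5 uM BHQ-2-ybbR (50 mM Hepes pH 7.6, 10 mM MgCl2). Rate came from the fluorescence difference over 30 min, ex 525/em 598 nm.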
BAZ2B block = BAZ2B (human) inhibition. AlphaScreen BAZ2B-H3K14Ac peptide displacement. 360,000 compounds, 4.4% hits. Q9UIF8. Potency, µM (titrated, usually from 114 µM), for the others: at the highest dose activity change, negative = inhibition, hits mostly inhibitors; note: % is set by controls: 0 for no effect and ±100 for the full control effect; nearly all actives have a fitted effect of over 60% in size
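Protein-peptide AlphaScreen: BAZ2B 50 nM, b-H3K14Ac 50 nM, 1x PBS pH 7.4 + 0.01% Tween-20. Preincubation 30 min RT; cpd 30 min RT (top 110 uM); beads 20 min RT, light-protected.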
JMJD2A Tudor = JMJD2A Tudor domain (human) inhibition; O75164; AlphaScreen JMJD2A-Tudor / H3K4me3 peptide binding; Potency, µM (titrated, usually from 114 µM), for inactives: top-dose activity change, negative = inhibition, hits mostly inhibitors; 390,000 compounds, 4.4% hits; note: % is set by controls: 0 for no effect and ±100 for the full control effect; nearly all actives have a fitted effect of over 50% in size
Target sequence (O75164 whole entry, looked up, the tested form may be a part): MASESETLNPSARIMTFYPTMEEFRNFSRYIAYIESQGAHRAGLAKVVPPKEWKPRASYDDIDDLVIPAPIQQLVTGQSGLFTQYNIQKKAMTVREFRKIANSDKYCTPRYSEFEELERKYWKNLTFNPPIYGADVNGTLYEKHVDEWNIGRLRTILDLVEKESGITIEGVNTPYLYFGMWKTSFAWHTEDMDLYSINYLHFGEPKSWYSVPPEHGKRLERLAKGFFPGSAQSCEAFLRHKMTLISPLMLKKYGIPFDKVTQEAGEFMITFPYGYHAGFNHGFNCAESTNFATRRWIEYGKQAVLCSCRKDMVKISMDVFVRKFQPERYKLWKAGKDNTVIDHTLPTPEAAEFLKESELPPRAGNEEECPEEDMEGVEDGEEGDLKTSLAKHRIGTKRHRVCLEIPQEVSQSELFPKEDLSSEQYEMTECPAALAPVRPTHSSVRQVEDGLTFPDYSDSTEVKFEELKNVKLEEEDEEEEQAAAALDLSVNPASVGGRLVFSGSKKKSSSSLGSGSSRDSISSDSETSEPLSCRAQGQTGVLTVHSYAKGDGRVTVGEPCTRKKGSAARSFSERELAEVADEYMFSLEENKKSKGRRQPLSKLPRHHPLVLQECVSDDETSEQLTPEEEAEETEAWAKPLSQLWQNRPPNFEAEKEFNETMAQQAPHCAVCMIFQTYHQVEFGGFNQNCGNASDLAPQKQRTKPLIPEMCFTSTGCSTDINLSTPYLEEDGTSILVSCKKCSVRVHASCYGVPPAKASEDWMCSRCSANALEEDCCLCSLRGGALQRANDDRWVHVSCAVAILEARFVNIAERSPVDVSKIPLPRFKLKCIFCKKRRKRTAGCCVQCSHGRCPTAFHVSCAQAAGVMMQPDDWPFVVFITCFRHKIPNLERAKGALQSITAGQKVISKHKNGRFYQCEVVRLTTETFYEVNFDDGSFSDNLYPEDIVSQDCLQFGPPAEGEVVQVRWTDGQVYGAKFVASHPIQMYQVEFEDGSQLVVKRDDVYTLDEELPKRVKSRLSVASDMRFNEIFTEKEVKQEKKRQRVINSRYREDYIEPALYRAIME
HP1b chromo inh = blocks HP1-beta chromodomain binding to methylated histone tails. AID 540317. AlphaScreen HP1-beta / biotin-H3K9me3 peptide binding. P83916. 390,000 compounds, 0.56% hits. Potency, µM (series often up to 114 µM), without a hit: at the highest dose activity change, negative = inhibition, usual class: inhibitors; note: nearly all actives have a fitted effect of over 70% in size
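AlphaScreen: HP1-beta (50 nM) preformed 30 min with biotin-H3(1-18)K9me3 peptide (50 nM) in PBS pH 7.4, 0.01% Tween-20. Compound added for 30 min at RT, then streptavidin donor/nickel chelate acceptor beads (10 ug/mL) for 30 min.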
PLK1 PBD block = inhibitors of human PLK1 polo-box domain binding | Plk1 PBD binding of FITC phosphopeptide, fluorescence polarization | AID 720504 | P53350 | Potency, µM, for inactives: max response, negative = inhibition, actives largely listed as inhibitors | 360,000 compounds, 2.8% hits; note: series mostly up to about 57 µM; % is set by controls: 0 for no effect and ±100 for the full control effect; nearly all actives have a fitted effect of over 65% in size
Active calls of the source: *; ! = not active in a repeat; [ ] = dose if it differs, or a comment. Only some compounds are listed: those with a hit (about 12% of all), similar ones and a draw of the others. Calls come from the whole dose curve; as a rule, active = well fitted curve in the direction sought with a large enough effect; inconclusive = small, poorly fitted or top-dose-only effect, or another doubt; inactive = no such curve, though single readings can be large; an effect the other way counts as inactive or inconclusive. Potency is the fitted concentration of half-maximal effect.

COc1cccc(CN(C)Cc2nc(C3CC3)no2)c1 was read as G9a block 21%, Sfp PPTase inh 8%, BAZ2B block 2%, JMJD2A Tudor 0%, HP1b chromo inh 16% and PLK1 PBD block -15%.
Nc1nc(-c2ccc(Br)cc2)cs1 was read as G9a block inconclusive, Sfp PPTase inh -6%, BAZ2B block 50µM*, JMJD2A Tudor 79µM*, HP1b chromo inh -13% and PLK1 PBD block -18%.
Screening S=C(NCc1ccco1)Nc1cccc(Cl)c1 returned G9a block -44%[59 µM], Sfp PPTase inh -13%, BAZ2B block inconclusive, JMJD2A Tudor -18%, HP1b chromo inh 20% and PLK1 PBD block -18%.
For COc1ccc(Br)cc1/C=N/NC(=O)CN1CCCCC1 the results were Sfp PPTase inh 6%, BAZ2B block 2%, JMJD2A Tudor 1%, HP1b chromo inh 26% and PLK1 PBD block 5%.
COc1ccc(OC)c(CN2CCC(C(=O)N(C)CCc3ccc(OC)c(OC)c3)CC2)c1 was read as Sfp PPTase inh inconclusive, BAZ2B block 23%, JMJD2A Tudor 22µM*, HP1b chromo inh -22% and PLK1 PBD block -1%.
CCc1nnc(NC(=O)c2nc(S(=O)(=O)Cc3ccc(C)cc3)ncc2Cl)s1 was read as G9a block 45µM*!, Sfp PPTase inh -18%, BAZ2B block inconclusive, JMJD2A Tudor 14µM*!, HP1b chromo inh -15%[57 µM] and PLK1 PBD block 24µM*.
For O=C(COc1ccccc1F)Nc1ccc2nc(SCc3ccccc3)sc2c1 the results were G9a block 6%[59 µM], BAZ2B block -10%, JMJD2A Tudor 16% and HP1b chromo inh 58%.
Screening COC(=O)c1ccc(NS(=O)(=O)c2ccccc2)o1 returned G9a block 40µM*, Sfp PPTase inh 14%, BAZ2B block -31%, JMJD2A Tudor -27%, HP1b chromo inh 8% and PLK1 PBD block -10%.
`Cc1occc1C(=O)N1CCC2(CCCN(Cc3ccc(F)c(F)c3)C2)C1` (stereo not given) gave G9a block 14%, Sfp PPTase inh 3%, BAZ2B block -26%, JMJD2A Tudor -28%, HP1b chromo inh -10% and PLK1 PBD block -13%.
Screening CC(C)CC(=O)NC(=S)Nc1cccc2nsnc12 returned G9a block 35µM*, Sfp PPTase inh inconclusive, BAZ2B block -12%, JMJD2A Tudor -13%, HP1b chromo inh 41% and PLK1 PBD block -4%.
For Cc1nn(Cc2ccc(Cl)c(Cl)c2)c(C)c1NC(=O)c1cc(-c2ccc3c(c2)OCO3)on1 the results were G9a block 56µM*, Sfp PPTase inh 2%, BAZ2B block 50µM*, JMJD2A Tudor -18%, HP1b chromo inh 4% and PLK1 PBD block 1%.
For Cc1ccc(NC(=O)CSc2ncccc2C(=O)Oc2ccccc2Cl)cc1Cl the results were G9a block inconclusive, BAZ2B block 2%, JMJD2A Tudor -13% and HP1b chromo inh 32%.
Screening COc1ccc(CC(=O)Nc2nccs2)cc1S(=O)(=O)N1CCOCC1 returned JMJD2A Tudor -2%, HP1b chromo inh 17% and PLK1 PBD block 0%.
CCN(CC)CCCn1c(-c2ccccc2)nc2c(NCCOC)nc(C)nc21 was read as Sfp PPTase inh 27%.
`Cc1ccc(-n2c(C)cc(C(=S)N3CCOCC3)c2C)cc1C` gave Sfp PPTase inh -23%, BAZ2B block 50µM*, JMJD2A Tudor 45µM*, HP1b chromo inh inconclusive and PLK1 PBD block inconclusive.
NC(=O)CSc1nc2ccccc2c(=O)n1Cc1ccco1 was read as G9a block -11%[59 µM], Sfp PPTase inh 15%, BAZ2B block 3%, JMJD2A Tudor -4%, HP1b chromo inh 34% and PLK1 PBD block -8%.
CCOc1ccc(N=NC2C(=O)N(C(N)=S)N=C2C)cc1 (stereo not given) was read as G9a block -9%[0.501 µM], Sfp PPTase inh 18%, BAZ2B block -11%, JMJD2A Tudor -31%, HP1b chromo inh 2% and PLK1 PBD block 5%.
`CC1(C)Cc2c(C#N)c(NCc3ccco3)nc(-c3ccco3)c2CO1` gave G9a block inconclusive, Sfp PPTase inh 3.5µM*, BAZ2B block -10%, JMJD2A Tudor -14%, HP1b chromo inh 45% and PLK1 PBD block -22%.
COc1ccc(C(=O)C(=NNc2ccccc2)c2ccc(OC)cc2)cc1 was read as JMJD2A Tudor 45µM*, HP1b chromo inh inconclusive and PLK1 PBD block -1%.
COc1ccccc1S(=O)(=O)N(C)C[C@@H]1OCc2cnnn2CCCC(=O)N([C@H](C)CO)C[C@@H]1C was read as PLK1 PBD block -14%.
Screening Cc1ccccc1NC(=O)CSC1=Nc2ccccc2C2=NC(Cc3ccccc3)C(=O)N12 (stereo not given) returned G9a block 0%[12.7 µM], BAZ2B block -15%, JMJD2A Tudor -3% and HP1b chromo inh 29%.
`CC1CCN(S(=O)(=O)c2cccc(-c3nnc(-c4cccnc4)o3)c2)CC1` gave G9a block 22%[59 µM], Sfp PPTase inh 17%, BAZ2B block 0%, JMJD2A Tudor 28µM*, HP1b chromo inh -10% and PLK1 PBD block 15µM*.
`COc1cc2c(cc1OC)CN(Cc1ccccc1)CC2` gave Sfp PPTase inh -5%, BAZ2B block 0%, JMJD2A Tudor -7%, HP1b chromo inh 38% and PLK1 PBD block 4%.
COc1cc(CC(=O)O)c([N+](=O)[O-])cc1OC was read as G9a block 18%, Sfp PPTase inh 20%, BAZ2B block -10%, JMJD2A Tudor -1%[11.4 µM], HP1b chromo inh 20% and PLK1 PBD block -1%.
`COc1ccc(-c2noc(CC(=O)Nc3cc(OC)ccc3OC)n2)cc1` gave G9a block -29%[59 µM], BAZ2B block inconclusive, JMJD2A Tudor -12% and HP1b chromo inh 18%.
For Cc1ccc(N2CC(C(=O)Nc3nc4ccc(S(C)(=O)=O)cc4s3)CC2=O)cc1C (stereo not given) the results were G9a block inconclusive, Sfp PPTase inh -19%, BAZ2B block -3%, JMJD2A Tudor -28%, HP1b chromo inh inconclusive and PLK1 PBD block inconclusive.
For COc1ccc(OCC(=O)Sc2ccc(C)cc2)cc1 the results were G9a block 47%[59 µM], Sfp PPTase inh -15%, BAZ2B block 146%, JMJD2A Tudor 121%, HP1b chromo inh 282% and PLK1 PBD block 4.7µM*.
Screening Cc1ccc(C)c(S(=O)(=O)Nc2ccc3oc(C)c(C(=O)O)c3c2)c1 returned G9a block 40µM*, Sfp PPTase inh -12%, BAZ2B block 50µM*, JMJD2A Tudor 50µM*, HP1b chromo inh 50µM* and PLK1 PBD block inconclusive.
